This is an account of results in the supplement of paper PMC12350171.

Holding throughout (details): 20 µM
For assay [1], the system named is Haemophilus parainfluenzae. The assay is described as follows: growth AUC normalised to DMSO control (fraction of control); higher = less growth inhibition, active = hit call of the paper. An outline of the steps:
(§1)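 Pathogens were passaged twice under anaerobic conditions, then inoculated into pre-reduced mGAM plates at a starting OD578 of 0.01, with compound at 20 μM and 1% DMSO, and sealed with breathable membranes. For Haemophilus parainfluenzae, the medium was supplemented with hemin and NAD. OD578 was read every hour for 24 h in three biological replicates. Growth-curve AUC was calculated by the trapezoidal rule up to the exponential-to-stationary transition and normalised to DMSO controls on the same plate.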

Assay [2] has as its system Salmonella enterica typhimurium. The description is as above. The procedure, abridged:
as §1

The next assay relates to Shigella flexneri. Described as above. The procedure, abridged: as §1
In another assay the test system is Vibrio cholerae. The description is as above. An outline of the steps: as §1
Assay [3] deals with Yersinia pseudotuberculosis. Described as above. An outline of the steps:
as §1

The subject of another assay is P. vulgatus RND KO. The assay is described as follows: growth AUC normalised to DMSO control (median) (fraction of control); higher = less growth inhibition, active = hit call of the paper. The procedure, abridged: (§2)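 Anaerobic growth was tracked hourly at OD578 for 24 h in 96-well plates of mGAM seeded at OD578 0.01 with each approved-drug library compound at 20 μM and 1% DMSO. Strains had first been passaged twice overnight without oxygen. Three biological replicates were run. The reported median is the area under the curve, calculated by the trapezoidal rule on curves truncated at entry into stationary phase and normalised to vehicle wells on the same plate.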

For another assay, the system named is P. vulgatus WT. Described as above. The procedure, abridged: as §2
Assay [4] deals with S. enterica typhimurium WT. Described as above. An outline of the steps:
as §2

Assay [5] relates to S. enterica typhimurium tolC KO. Described as above. The procedure, abridged:
as §2

Structures can show the parent of a compound that is named as a salt. Unmarked numbers belong to inactive results.
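For growth AUC normalised to DMSO control (median) in this document: active when median AUC fell below 0.1.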

`COc1ccc(C(=O)N2CCCC2=O)cc1` [Aniracetam]: the “growth AUC normalised to DMSO control” value is 0.993 in assay [1]; 1 in [2]; 0.998 in the assay with Shigella flexneri; 1.01 with Vibrio cholerae; 0.972 in [3]; 0.996 in the assay with P. vulgatus RND KO. Further, the “growth AUC normalised to DMSO control” value is 1.01 with P. vulgatus WT, 0.995 in assay [4] and 0.997 in assay [5].
With `O=C1CC[C@@]2(O)[C@H]3Cc4ccc(O)c5c4[C@@]2(CCN3CC2CC2)[C@H]1O5` [Naltrexone hydrochloride dihydrate], the “growth AUC normalised to DMSO control” value is 0.995 in [1]; 1 in [2]; 0.992 in the assay with Shigella flexneri; 1 with Vibrio cholerae; 1.01 in [3]; 0.994 with P. vulgatus RND KO. In addition, the figures for the “growth AUC normalised to DMSO control” value (in the assay on P. vulgatus WT; in [4]; in assay [5]) were 1.02, 0.993 and 0.998, respectively.
Consider `CC[C@@H](C(N)=O)N1CCCC1=O` [Levetiracetam], for which the “growth AUC normalised to DMSO control” value was 1.04 in assay [1]; 1.01 in assay [2]; 1.03 in the assay with Shigella flexneri; 1.05 with Vibrio cholerae; 1.01 in assay [3]; 1.01 in the assay on P. vulgatus RND KO. Further, the “growth AUC normalised to DMSO control” value in the assay with P. vulgatus WT was 1.03; in [4], 1.01; in assay [5], 1.
Turning to `C[C@H](N)[C@H](O)c1ccc(O)c(O)c1` [Levonordefrin], the “growth AUC normalised to DMSO control” value in assay [1] is 1.04; in [2], 1.01; with Shigella flexneri, 1; in the assay on Vibrio cholerae it was 1; in assay [3], 1.03; in the assay on P. vulgatus RND KO, 1.01. Further, the “growth AUC normalised to DMSO control” value is 1.03 in the assay with P. vulgatus WT, 0.99 in assay [4] and 1 in assay [5].
Consider `C[CH2][Hg][S]c1ccccc1C(=O)[O-].[Na+]` [Thimerosal], for which the “growth AUC normalised to DMSO control” value is 1.2 in [1]; 0.932 (active) in assay [2]; 0.828 (active) in the assay on Shigella flexneri; 0.935 in the assay on Vibrio cholerae; 1 in assay [3]; 0.0191 (active) in the assay on P. vulgatus RND KO. Besides, the “growth AUC normalised to DMSO control” value was 0.341 in the assay with P. vulgatus WT, 0.91 in assay [4] and 0.956 in [5].
For `C[C@]12CCC(=O)C=C1C=C[C@@H]1[C@@H]2CC[C@@]2(C)[C@H]1CC[C@@]2(O)CCC(=O)O` [Canrenoic acid potassium salt], the “growth AUC normalised to DMSO control” value in assay [1] is 0.979; in [2], 0.993; with Shigella flexneri it was 0.97; in the assay with Vibrio cholerae, 1.02; in assay [3], 0.983; with P. vulgatus RND KO it was 1.01. Also, the “growth AUC normalised to DMSO control” value is 0.996 in the assay with P. vulgatus WT, 1.01 in assay [4] and 1 in assay [5].
As for `CO[C@]12C[C@@H](COC(=O)c3cncc(Br)c3)CN(C)[C@@H]1Cc1cn(C)c3cccc2c13` [Nicergoline], the “growth AUC normalised to DMSO control” value in [1] is 1.03; in [2] it was 1.01; in the assay with Shigella flexneri it was 1; with Vibrio cholerae, 0.996; in assay [3], 1; in the assay on P. vulgatus RND KO, 0.933. Moreover, the “growth AUC normalised to DMSO control” value with P. vulgatus WT was 0.948; in assay [4] it was 1; in assay [5], 0.942.
As to `C[N+]1(C)CCOC(O)(c2ccc(-c3ccc(C4(O)C[N+](C)(C)CCO4)cc3)cc2)C1` (configuration not stated) [Hemicholinium bromide], the “growth AUC normalised to DMSO control” value was 0.977 in [1]; 1 in assay [2]; 1.03 in the assay on Shigella flexneri; 1.06 with Vibrio cholerae; 1.03 in [3]; 1 in the assay with P. vulgatus RND KO. Besides, the “growth AUC normalised to DMSO control” value is 1.02 with P. vulgatus WT, 1.01 in assay [4] and 1 in [5].
On to `CCNCC(O)c1cccc(O)c1` (configuration not stated) [Etilefrine hydrochloride], for which the “growth AUC normalised to DMSO control” value in [1] is 0.987; in assay [2], 0.976; in the assay on Shigella flexneri, 0.987; with Vibrio cholerae, 0.995; in assay [3], 0.979; in the assay on P. vulgatus RND KO, 0.997. Further, the entries for the “growth AUC normalised to DMSO control” value (with P. vulgatus WT; in assay [4]; in [5]) were 0.995, 0.993 and 1, respectively.
With `CCN(CC)C(C)C(=O)c1ccccc1` (configuration not stated) [Amfepramone hydrochloride], the “growth AUC normalised to DMSO control” value in [1] was 0.998; in assay [2], 0.995; in the assay on Shigella flexneri, 0.982; in the assay with Vibrio cholerae, 0.999; in assay [3], 1.02; in the assay with P. vulgatus RND KO it was 1.01. In addition, the “growth AUC normalised to DMSO control” value in the assay on P. vulgatus WT was 1.01; in assay [4] it was 1.01; in assay [5], 0.988.
Take `NCCc1c[nH]c2ccc(O)cc12` [Serotonin hydrochloride]: the “growth AUC normalised to DMSO control” value in assay [1] is 1.07; in [2], 0.983; in the assay on Shigella flexneri, 1.02; in the assay with Vibrio cholerae it was 1.06; in assay [3], 0.981; in the assay with P. vulgatus RND KO, 1.04. Besides, the “growth AUC normalised to DMSO control” value is 1.08 in the assay with P. vulgatus WT, 1 in assay [4] and 0.998 in [5].
Consider `Clc1ccc(C(OCCN2CCCCC2)c2ccccc2)cc1` (configuration not stated) [Cloperastine hydrochloride], for which the “growth AUC normalised to DMSO control” value in [1] is 0.833; in assay [2] it was 0.992; in the assay on Shigella flexneri, 1.03; with Vibrio cholerae, 0.954; in assay [3] it was 1.03; with P. vulgatus RND KO, 1.01. Moreover, the “growth AUC normalised to DMSO control” value in the assay with P. vulgatus WT was 1; in assay [4], 1; in [5], 0.938.
In the case of `C[N+]12CCC(CC1)C(OC(=O)C(O)(c1ccccc1)c1ccccc1)C2` (configuration not stated) [Clidinium bromide], the “growth AUC normalised to DMSO control” value is 0.998 in [1]; 0.969 in assay [2]; 0.975 with Shigella flexneri; 0.99 in the assay on Vibrio cholerae; 0.999 in [3]; 1.03 in the assay with P. vulgatus RND KO. The “growth AUC normalised to DMSO control” value in the assay with P. vulgatus WT was 0.999; in [4] it was 1.02; in assay [5], 0.997.
